Results on 53 molecules are retold here after PubChem BioAssay (NCATS).

In assay [1] the target is Pyruvate kinase (Leishmania mexicana) (UniProt Q27686). Kind of assay: qHTS Validation Assay for Inhibitors of Leishmania Mexicana Pyruvate Kinase (AID 945). Note: potency is the fitted concentration of half-maximal effect. In a few lines:
(§1)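 The enzyme is a highly purified E451W mutant of LmPYK used at 0.2 nM. It converts 0.5 mM PEP and 0.1 mM ADP over 1 h at room temperature; product ATP is quantified by luciferase luminescence relative to DMSO controls.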
On the technique in general: In qHTS, concentration-response curves come from the screen itself.

For assay [2], the target named is Pyruvate kinase PKM (Homo sapiens) (UniProt P14618). Kind of assay: qHTS Assay for Activators of Human Muscle Pyruvate Kinase (AID 954; active = well fitted curve in the direction sought with a large enough effect, not every such curve was filed as active). Summed up:
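Reaction: 0.1 nM purified PKM2 with 0.5 mM phosphoenolpyruvate and 0.1 mM ADP, room temperature, 1 h. Readout: luciferase-based ATP luminescence after stop reagent. Activators judged against a 0.3 nM enzyme column.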

A short description of assay [3]: MultiTox-Fluor Cytotoxicity Assay - LYMP1-002 - Live Cells (AID 955). In a few lines: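 Human lymphoblastoid LYMP1-002 cells, 2500/well in complete medium, rested 5 hr at 37 C, then exposed to compounds for 16 hr at 37 C. Live-cell protease cleavage of GF-AFC read by fluorescence (Ex/Em 405/510) after 60 min at room temperature; AC50 from Hill fits.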
Assay [4] can be described thus: MultiTox-Fluor Cytotoxicity Assay - LYMP1-002 - Dead Cells (AID 960). Note: nearly all actives have a fitted effect of over 60% in size. In a few lines: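 Human lymphoblastoid cells (LYMP1-002), 2500/well in complete medium, were exposed to compounds for 16 hr at 37 C. Dead-cell protease activity was read as bis-AAF-R110 fluorescence (Ex/Em 485/520), normalized to DMSO and 15 uM tetraoctylammonium bromide; AC50 from Hill fits.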

The nature of assay [5]: MultiTox-Fluor Cytotoxicity Assay - LYMP1-003 - Dead Cells (AID 961). Note: nearly all actives have a fitted effect of over 70% in size. In a few lines:
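LYMP1-003 lymphoblastoid, 2500 cells/well, 5 hr settle then 16 hr cpd at 37 C; MultiTox-Fluor reagent 60 min RT; Ex/Em 485/520 dead-cell signal; norm. DMSO = 0%, 15 uM tetraoctylammonium bromide = 100%; Hill AC50.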

The nature of assay [6]: MultiTox-Fluor Cytotoxicity Assay - LYMP1-001 - Dead Cells (AID 946). In a few lines: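 Seed 2500 LYMP1-001 cells/well, incubate 5 hr at 37 C; add compound, 16 hr at 37 C; add MultiTox-Fluor reagent, 60 min RT; read dead-cell fluorescence Ex/Em=485/520. Normalize to DMSO and 15 uM tetraoctylammonium bromide.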
Assay [7] in a line: MultiTox-Fluor Cytotoxicity Assay - LYMP1-001 - Live Cells (AID 947).
A short description of assay [8]: Cell Viability - LYMP1-002 - Assay at 16 hr (AID 948). Summed up: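 ATP luminescence (CellTiter-Glo) was measured after 16 hr compound exposure at 37 C of 2500 lymphoblastoid LYMP1-002 cells per well. Concentration-response curves were fitted with the Hill equation to give AC50.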
Assay [9] addresses Pyruvate kinase (Leishmania mexicana) (UniProt Q27686). Briefly: qHTS Validation Assay for Activators of Leishmania Mexicana Pyruvate Kinase (AID 959). Summed up: as §1
In assay [10] the target is Pyruvate kinase PKM (Homo sapiens) (UniProt P14618). Briefly: qHTS Assay for Inhibitors of Human Muscle Pyruvate Kinase (AID 958). Summed up: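 ATP production by PKM2 detected via luciferase luminescence after 1 h room-temperature reaction (0.1 nM enzyme, PEP at Km 0.5 mM, ADP 0.1 mM, pH 7.2 imidazole buffer). Inhibition scaled to no-enzyme control; activation referenced to 0.3 nM enzyme wells.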
Sequence of Pyruvate kinase PKM (Homo sapiens) (P14618 whole entry, looked up): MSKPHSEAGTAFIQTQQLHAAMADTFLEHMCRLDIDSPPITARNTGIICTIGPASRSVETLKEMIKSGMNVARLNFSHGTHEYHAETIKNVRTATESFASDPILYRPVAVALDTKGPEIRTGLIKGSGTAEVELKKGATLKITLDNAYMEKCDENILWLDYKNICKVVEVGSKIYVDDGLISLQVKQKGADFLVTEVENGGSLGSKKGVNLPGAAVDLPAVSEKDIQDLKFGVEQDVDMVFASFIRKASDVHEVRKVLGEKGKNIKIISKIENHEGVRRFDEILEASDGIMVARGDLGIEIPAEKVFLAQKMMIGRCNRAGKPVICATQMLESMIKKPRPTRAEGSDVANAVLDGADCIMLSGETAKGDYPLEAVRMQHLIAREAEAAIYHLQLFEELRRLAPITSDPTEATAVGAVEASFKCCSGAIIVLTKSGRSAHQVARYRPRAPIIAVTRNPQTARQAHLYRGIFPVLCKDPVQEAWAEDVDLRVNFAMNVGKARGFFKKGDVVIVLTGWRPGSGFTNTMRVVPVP

Inconclusive results are not listed. Where a call stands in place of a potency, no number is given. Active and inactive are the calls of the source. Unless noted, calls come from the whole dose curve; as a rule, active = well fitted curve in the direction sought with a large enough effect; inconclusive = small, poorly fitted or top-dose-only effect, or another doubt; inactive = no such curve, though single readings can be large; an effect the other way counts as inactive or inconclusive.

Sequence of Pyruvate kinase (Leishmania mexicana) (Q27686 2-499 E452W): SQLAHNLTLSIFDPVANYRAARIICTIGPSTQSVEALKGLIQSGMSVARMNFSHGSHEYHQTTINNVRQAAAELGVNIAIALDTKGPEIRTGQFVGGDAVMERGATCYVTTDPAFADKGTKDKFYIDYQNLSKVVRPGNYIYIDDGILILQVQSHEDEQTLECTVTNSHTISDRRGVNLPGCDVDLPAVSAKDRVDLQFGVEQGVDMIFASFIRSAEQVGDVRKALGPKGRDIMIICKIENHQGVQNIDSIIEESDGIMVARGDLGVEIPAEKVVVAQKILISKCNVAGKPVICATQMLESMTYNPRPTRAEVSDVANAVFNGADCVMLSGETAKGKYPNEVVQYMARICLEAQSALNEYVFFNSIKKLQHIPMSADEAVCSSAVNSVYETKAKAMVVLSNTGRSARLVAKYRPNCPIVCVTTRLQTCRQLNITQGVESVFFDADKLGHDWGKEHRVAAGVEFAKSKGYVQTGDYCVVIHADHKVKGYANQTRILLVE

As for `Clc1ccc(N2CCN(Cc3c[nH]c4ncccc34)CC2)cc1`, the Potency entry in assay [1] is “inactive”. The molecule was called inactive in [2].

Take `N#C/C(=C\c1c[nH]c2ccccc12)C(=O)c1ccc(O)c(O)c1`: the Potency result in assay [1] was “inactive”. In addition, in assay [2], the result was inactive.

For the molecule `N=C(N)SCCc1ccc(CCSC(=N)N)cc1`, the Potency entry in assay [1] is “inactive”. Also, in assay [2], the outcome was inactive.

Turning to `CC(C)(C=O)Cc1cc(C(C)(C)C)c(O)c(C(C)(C)C)c1`, the Potency result in assay [1] was “inactive”. In addition, the result in [2] was inactive.

With `NC[C@@H]1O[C@H](C23CC4CC(CC(C4)C2)C3)Cc2c1ccc(O)c2O`, the Potency result in assay [1] is “inactive”. The molecule was called inactive in [2].

Take `COC(=O)c1c(C)[nH]c(C)c1C(=O)c1ccccc1Cc1ccccc1`: the Potency entry in assay [1] was “inactive”. Further, the result in [2] was inactive.

`C=C[C@H]1CN2CC[C@@H]1C[C@@H]2[C@@H](O)c1ccnc2ccc(OC)cc12`: the Potency result in assay [1] was “inactive”. In assay [2], the outcome was inactive.

On to `NCCNC(=O)c1ncsc1-c1cccc(F)c1`, for which the Potency entry in assay [1] was “inactive”. Besides, the molecule was classed as inactive in [2].

`CNCC[C@H](Oc1ccc(C(F)(F)F)cc1)c1ccccc1`: the Potency entry in [1] is “inactive”. In addition, the molecule was called inactive in assay [2].

With `CC1(C)CCC=[N+]1[O-]`, in assay [1], the Potency entry was “inactive”. Besides, the molecule was classed as inactive in [2].

Regarding `O=Nc1ccc2oc(=O)ccc2c1`, the Potency entry in assay [1] is “inactive”. Moreover, the molecule was called inactive in assay [2].

Consider `O=C1NC(O)=NC1(c1ccccc1)c1ccccc1`, for which the Potency entry in assay [1] was “inactive”. The call in assay [2] was inactive.

On to `CCCCN1CCC(n2c(=O)[nH]c3ccccc32)CC1`, for which, in assay [1], the Potency result is “inactive”. In assay [2], the result was inactive.

As for `N#C/C(=C\c1ccc(O)c(O)c1)C(=O)NCc1ccccc1`, the Potency entry in [1] was “inactive”. Besides, the result in assay [2] was inactive.

With `CCN1/C(=C/C(C)=O)Sc2ccc(OC)cc21`, the Potency result in assay [1] was “inactive”. Also, in assay [2], the molecule was classed as inactive.

On to `Brc1c(Br)c(Br)c2n[nH]nc2c1Br`, for which the Potency entry in [1] was “inactive”. Also, the molecule was called inactive in assay [2].

As for `O=C(O)c1cc([N+](=O)[O-])ccc1NCCCc1ccccc1`, the Potency entry in assay [1] is “inactive”. In [2], the outcome was inactive.

As to `C[C@@H](NC(=O)/C(C#N)=C/c1ccc(O)c(O)c1)c1ccccc1`, the Potency entry in assay [1] was “inactive”. In assay [2], the molecule was called inactive.

`N#C/C(=C\c1ccc(O)c(O)c1)C(=O)NCCCc1ccccc1`: the Potency result in [1] was “inactive”. The call in assay [2] was inactive.

Regarding `Ic1ccc(N2CCN(Cc3c[nH]c4ncccc34)CC2)cc1`, in assay [1], the Potency entry was “inactive”. Also, the outcome in assay [2] was inactive.

For `c1cnc2c(c1)ccc1cccnc12`, the Potency result in [1], in assay [3], in assay [4] and in [5] was “inactive” each time. Besides, the call in [2] was inactive.

As for `CCCCCCCC/C=C\CCCCCCCC(=O)NCCO`, in [1], the Potency entry is “inactive”. Further, the molecule was classed as inactive in assay [2].

In the case of `CN1[C@@H]2CC[C@H]1CC(OC(c1ccccc1)c1ccccc1)C2` (stereo partly drawn), the Potency entry in assay [1] was “inactive”. For the same molecule, the molecule was classed as inactive in [2].

For the molecule `N[C@H](CCCP(=O)(O)O)C(=O)O`, in assay [1], the Potency result was “inactive”. In addition, the molecule was called inactive in assay [2].

Consider `NCCSSCCN`, for which the Potency result in assay [1] was “inactive”. The call in assay [2] was inactive.

On to `COc1ccccc1CNCCCCCCNCCCCCCCCNCCCCCCNCc1ccccc1OC`, for which, in assay [1], the Potency entry was “inactive”. The outcome in [2] was inactive.

As for `CN1CCc2ccccc2Cc2[nH]c3ccccc3c2CC1`, the Potency entry in assay [1] is “inactive”. For the same molecule, the call in assay [2] was inactive.

As to `O=S(=O)(c1cccc2c(I)cccc12)N1CCCNCC1`, the Potency entry in assay [1] was “inactive”. Further, in assay [2], the molecule was classed as inactive.

For `CC(C)Cc1ccc([C@H](C)C(=O)O)cc1`, in assay [1], the Potency result is “inactive”. The molecule was called inactive in assay [2].

For the molecule `CN(C)c1nc(N)c(C(=O)N=C(N)N)nc1Cl`, in assay [1], the Potency result is “inactive”. Further, in assay [2], the call was inactive.

Turning to `CCCn1c(=O)c2[nH]c(-c3ccc(OCC(=O)NCCN)cc3)nc2n(CCC)c1=O`, the Potency result in assay [1] is “inactive”. In addition, the outcome in assay [2] was inactive.

With `O=C(O)CC[C@@H](C(=O)O)N1C(=O)c2ccccc2C1=O`, the Potency entry in assay [1] was “inactive”. Further, in [2], the result was inactive.

As for `NCCCS(=O)(=O)O`, in assay [1], the Potency result is “inactive”. Moreover, the call in [2] was inactive.

For `N[C@@H](CC(=O)O)C(=O)O`, the Potency entry in assay [1] is “inactive”. The outcome in assay [2] was inactive.

Regarding `COc1cc2c(CCNC(C)=O)c[nH]c2cc1Cl`, the Potency result in assay [1] is “inactive”. For the same molecule, the molecule was called inactive in assay [2].

In the case of `N.N.O=C(O)C1(C(=O)O)CCC1.[Pt]`, the Potency result in [1] was “inactive”. In addition, the molecule was classed as inactive in assay [2].

For `CN(C)C(N)=NCCC[C@H](N)C(=O)O`, the Potency entry in [1] was “inactive”. Moreover, the molecule was called inactive in [2].

Take `O=C(c1cc(O)c(O)c([N+](=O)[O-])c1)c1ccccc1F`: the Potency result in [1] was “inactive”. For the same molecule, in assay [2], the call was inactive.

As for `CN(C)c1nc2c(Br)c(Br)c(Br)c(Br)c2[nH]1`, the Potency result in assay [1] was “inactive”. The molecule was called inactive in [2].

On to `O=c1[nH]c2ccccc2n1CCCN1CCN(C(c2ccccc2)c2ccccc2)CC1`, for which the Potency result in assay [1] is “inactive”. Also, in assay [2], the outcome was inactive.

`O=c1[nH]c2cc([N+](=O)[O-])c([N+](=O)[O-])cc2[nH]c1=O`: in assay [1], the Potency result was “inactive”. In addition, the molecule was called inactive in assay [2].

`COc1cc(OC)c(/C=C2/C(=O)Nc3ccccc32)c(OC)c1`: the Potency result in [1] is “inactive”. Moreover, the call in assay [2] was inactive.

For the molecule `COC1=C(OC)C(=O)c2ccccc2C1=O`, in assay [1], the Potency result is “inactive”. Moreover, in assay [2], the molecule was called inactive.

As for `CCCN(CC1CC1)c1nc(C)nc(Nc2c(Cl)cc(Cl)cc2Cl)c1Cl`, the Potency result in [1] is “inactive”. In assay [2], the molecule was classed as inactive.

Consider `Fc1ccc(C(OCCCc2cnc[nH]2)c2ccc(F)cc2)cc1`, for which, in assay [1], the Potency entry was “inactive”. Moreover, in [2], the result was inactive.

On to `N#C/C(=C\c1ccc(O)c(O)c1)C(=O)c1ccc(O)c(O)c1`, for which the Potency result in assay [1] is “inactive”. In assay [2], the molecule was called inactive.

For the molecule `CC(C)NCC(O)COc1cccc2ccccc12` (stereo not drawn), the Potency result in [6], in [7], in [8], in [3] and in assay [5] was “inactive” in each case.

`O=C(O)c1cc(=O)c2ccccc2[nH]1`: the result in assay [2] was inactive.

For `Nc1ccc(O)c([N+](=O)[O-])c1`, the Potency entry in assay [6], in assay [7], in assay [8], in assay [3] and in [5] was “inactive” in each case.

In the case of `CN(C)c1ccc(N=NS(=O)(=O)O)cc1`, the Potency result in assay [6], in [7], in assay [8], in assay [3], in assay [4] and in [5] was “inactive” each time.

As to `CN1CCc2cc(NC(=O)Nc3cccnc3)ccc21`, the Potency in [1] is 20 µM (active). Besides, in [2], the molecule was classed as inactive. Moreover, in assay [9], the Potency entry is “inactive”.

As to `CCCOC(=O)c1ccc(O)cc1`, the Potency entry in assay [6], in [7], in [8], in assay [3], in assay [4] and in assay [5] was “inactive” throughout.

`Oc1cc2c(cc1O)CN(C(=S)NCCc1ccc(Cl)cc1)CCC2`: the Potency result in assay [1] and in assay [10] was “inactive” in each case.
